Drawing on PubChem BioAssay, this text covers inhibition for 23 molecules.

Molecules are shown by their SMILES. Values without a mark were called inactive. The rule behind the calls is not given here.

The experiment deals with Pantothenate synthetase (Mycobacterium tuberculosis (strain ATCC 25618 / H37Rv)) (UniProt P9WIL5). The experiment in a line: Coupled enzyme confirmation of inhibitors against recombinant Mtb PanC (AID 375).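 Note: 0% = full reaction with vehicle and 100% = no enzyme background.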 To be noted: coupled enzyme assay; at 10 µM, hits give high values.
Sequence of Pantothenate synthetase (Mycobacterium tuberculosis (strain ATCC 25618 / H37Rv)) (P9WIL5 whole entry, looked up): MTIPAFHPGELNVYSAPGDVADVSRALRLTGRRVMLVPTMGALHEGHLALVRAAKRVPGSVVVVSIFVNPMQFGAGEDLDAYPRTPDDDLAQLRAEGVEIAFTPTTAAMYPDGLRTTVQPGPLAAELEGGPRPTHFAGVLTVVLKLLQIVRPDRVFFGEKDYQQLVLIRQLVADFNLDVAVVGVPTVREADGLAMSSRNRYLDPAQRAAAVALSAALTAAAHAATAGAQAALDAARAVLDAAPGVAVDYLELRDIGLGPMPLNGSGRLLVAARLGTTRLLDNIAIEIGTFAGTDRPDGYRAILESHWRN
What is called inhibition is how much of the control response was suppressed. As for `CCSc1nnc(-c2cccs2)o1`, the inhibition was 0%.

Consider `O=C(CCn1c(=S)[nH]c2ccccc2c1=O)NCC1CCCO1` (stereo not drawn), for which the inhibition is 4%.

Turning to `CCCCn1c(NC(=O)CC)c(C#N)c2nc3ccccc3nc21`, the inhibition was 4%.

With `O=C(Cn1ncc2c(=O)oc3ccccc3c21)NCC1CCCO1` (stereo not drawn), the inhibition is 4%.

Regarding `CCCCn1c(SCc2cccnc2)nc2c1c(=O)n(C)c(=O)n2C`, the inhibition is 0%.

Take `CC(C)[N+]1(C)[C@@H]2CC[C@H]1CC(OC(=O)C(CO)c1ccccc1)C2` (stereo partly drawn): the inhibition was 0%.

With `O=C(Nc1ccc(S(=O)(=O)Nc2ccc(Cl)cc2)cc1)C1CCCO1` (stereo not drawn), the inhibition is 4%.

With `CCC(C)(C)NC(=O)C(c1ccco1)N(C(=O)Cn1nnc2ccccc21)c1ccc2c(c1)OCO2` (stereo not drawn), the inhibition is 0%.

Turning to `COc1ccc2ccccc2c1CN1CCCC(CO)C1` (stereo not drawn), the inhibition is 0%.

Consider `Cc1ccccc1-c1nc(CN2CCC(C(=O)NC3CCN(Cc4ccccc4)CC3)CC2)c(C)o1`, for which the inhibition is 0%.

As for `CCOCCCNC(=O)c1c[nH]c2ccc(S(=O)(=O)Nc3cccc(OC)c3)cc2c1=O`, the inhibition is 0%.

On to `COc1ccc(NC(=O)CSC2=C(C#N)C(c3ccco3)C3=C(CCCC3=O)N2)c(OC)c1` (stereo not drawn), for which the inhibition is 16%.

Take `CCOC(=O)c1sc(N2C(=O)C(O)=C(C(=O)c3ccco3)C2c2ccccc2)nc1C` (stereo not drawn): the inhibition was 0%.

Consider `Cc1cc(C)nc(SCc2nnc(SCC(=O)Nc3ncc(C)s3)n2Cc2ccco2)n1`, for which the inhibition is 0%.

In the case of `O=C(c1cnccn1)N(c1ccccc1)C1(C(=O)NC2CCCC2)CCCCC1`, the inhibition was 0%.

Consider `Nc1ncnc2oc(-c3ccco3)c(-c3ccco3)c12`, for which the inhibition is 2%.

Take `Cc1cc(-c2ccccc2)c2c3c(cn2n1)c(=O)n(C)c(=O)n3C`: the inhibition is 0%.

Turning to `CCN(CC)S(=O)(=O)c1ccc(NC2CCCc3ccccc32)nc1` (stereo not drawn), the inhibition was 0%.

For the molecule `N#CCc1nc2c3c4c(sc3ncn2n1)CCCC4`, the inhibition is 7%.

For `Nn1c(SCC(=O)NC2CCCCC2)nnc1-c1ccc(Cl)cc1`, the inhibition is 2%.

On to `Cc1nn(-c2nc3ccccc3[nH]2)c(N)c1-c1ccccc1`, for which the inhibition is 8%.

For `Cc1ccc(S(=O)(=O)c2cc3c(=O)n4ccccc4nc3n(CC3CCCO3)c2=N)cc1C` (stereo not drawn), the inhibition is 0%.

Regarding `COCCCn1c(SCC(=O)Nc2cccc(C)n2)nnc1-c1ccco1`, the inhibition is 0%.
